Rows were chosen to be rich in hits. Some 2.9% of all compounds tested hit in one or more screens of this group.
Rtt109 Vps75: C. albicans Rtt109 histone acetyltransferase inhibition; purified Rtt109/Vps75, ThioGlo CoA-SH fluorescence, 4 h; inhibition, % at 34.9 µM; Q5AAJ8; 330,000 tested, 0.16% active;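 active = inhibition of at least 50% in every replicate; inconclusive = best replicate reaches 50% inhibition but some replicates fall short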
Myeloid diff MLP: myeloid differentiation induction; 360,000 tested, 1% active; calls only at 10 µM; ER-HoxA9 myeloid progenitors, lysozyme-GFP differentiation, flow cytometry;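 active = normalized GFP-positive differentiation at or above the plate's own cutoff, the solvent-only control mean plus 3 SD; inconclusive = no clear call, values can overlap the other calls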;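 note: cells exposed to compound for four days before flow analysis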
ABHD5-PLIN5 inh: blocks binding of human ABHD5 to perilipin-5; Q00G26+Q8WTS1; Split G. princeps luciferase complementation, luminescence, 4 h; 360,000 tested, 0.78% active; inhibition, % at 4 µM;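 active = inhibition above the mean inhibition across every tested compound plus 3 SD, cut at about 22% in these data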
HGIII-sPLA2 inh: Blocks human group III sPLA2 activity; QFRET BODIPY PC-A2 liposome hydrolysis, fluorescence; inhibition, % at 12.2 µM; AID 743126; 370,000 tested, 0.56% active; Q9NZ20;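 active = inhibition above mean plus 3 SD of compounds lying within the high and low control bounds, cut at about 19% in these data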
Target sequence (Q9NZ20 whole entry, looked up): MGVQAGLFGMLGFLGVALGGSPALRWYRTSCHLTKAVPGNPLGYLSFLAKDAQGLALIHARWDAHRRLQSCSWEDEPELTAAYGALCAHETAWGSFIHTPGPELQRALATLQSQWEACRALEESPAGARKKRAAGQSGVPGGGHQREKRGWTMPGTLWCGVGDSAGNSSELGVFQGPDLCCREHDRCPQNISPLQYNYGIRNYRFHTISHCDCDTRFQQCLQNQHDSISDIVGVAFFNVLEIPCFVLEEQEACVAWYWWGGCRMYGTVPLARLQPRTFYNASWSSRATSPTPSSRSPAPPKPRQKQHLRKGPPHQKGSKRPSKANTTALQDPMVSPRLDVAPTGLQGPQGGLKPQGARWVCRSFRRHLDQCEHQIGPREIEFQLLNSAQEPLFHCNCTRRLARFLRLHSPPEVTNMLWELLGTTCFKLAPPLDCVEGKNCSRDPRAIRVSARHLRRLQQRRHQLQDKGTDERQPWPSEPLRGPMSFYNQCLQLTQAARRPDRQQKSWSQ
H9c2 protect: modulators protecting cardiomyocytes from myocardial damage; 360,000 tested, 0.63% active; AID 588492; H9c2 cardiomyocytes, H2O2 injury protection, ATPLite, 2 h; protection from H2O2 cell death, % at 20 µM;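 active = compounds giving at least 50% protection of heart cells from peroxide-induced death in the single-dose screen, raw or plate-pattern-corrected value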
DAGLB inh: diacylglycerol lipase beta (human) inhibition; Q8NCG7; HEK293T DAGLB membrane lysate, EnzChek fluorogenic substrate; inhibition, % at 5.17 µM; 340,000 tested, 0.059% active; in the data active = inhibition above about 34%
ABHD5 PLIN5 conf: ABHD5-PLIN5 interaction inhibition, confirmed; shares compounds with ABHD5-PLIN5 inh; biochemical ABHD5-PLIN5 interaction, luminescence; inhibition, % at 4 µM; 2,200 tested, 67% active; in the data active = inhibition above about 23%
HNF4 split-luc: counter-screen for ABHD5-PLIN5 inhibitors: HNF4 split-luciferase; shares compounds with ABHD5-PLIN5 inh; HNF4 dimerization, luminescence, biochemical; inhibition, % at 4 µM; 2,200 tested, 77% active; AID 651674;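 active = mean inhibition across replicate wells exceeding the computed hit threshold, cut at about 13% in these data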;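 note: light from luciferase halves that rejoin when HNF4 fusion proteins dimerize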
A number is an active result; – = inactive; ? = inconclusive; · = no result given; ! = not confirmed by another sample.

SMILES | Rtt109 Vps75 | Myeloid diff MLP | ABHD5-PLIN5 inh | HGIII-sPLA2 inh | H9c2 protect | DAGLB inh | ABHD5 PLIN5 conf | HNF4 split-luc
CCOC(=O)[C@]12Cc3cc(Cl)ccc3[C@H]1N(C)C(=O)c1ccccc12 | · | – | – | – | · | · | · | ·
C=CCn1c(O)c(/C(C)=N/N2CCN(C)CC2)c(=O)[nH]c1=O | – | – | – | – | – | – | · | ·
O=c1[nH]c(=S)[nH]c(O)c1N=Nc1ccc2c(c1)OCO2 | – | – | – | – | – | – | · | ·
CCOC(=O)[C@]12Cc3cc(Cl)ccc3[C@H]1N(Cc1ccccc1)C(=O)c1cc(OC)ccc12 | · | – | – | – | · | · | · | ·
N#C/C(=C\c1ccc(O)cc1)C(=O)O | – | – | – | – | – | – | · | ·
Clc1ccc2c(c1)C(c1ccccc1Cl)=NCc1nnc(N3CCN(CCSc4ccccc4)CC3)n1-2 | – | – | 26 | – | – | – | – | –
CN1CCC(N(C)c2nc(-c3ccc([N+](=O)[O-])cc3)nc3ccccc23)CC1 | ? | – | 29 | – | – | – | – | –
C=CCn1c(O)c(C(C)=Nc2cccc(C(F)(F)F)c2)c(=O)[nH]c1=O | – | – | 98 | – | – | – | – | 18
COc1ccc2[nH]c3c(c2c1)CCNC3 | – | – | – | – | – | – | · | ·
C=CCNC(=O)c1c(N)n(Cc2ccco2)c2nc3ccccc3nc12 | – | – | 36 | – | – | – | 50 | 66
CCOC(=O)[C@]12Cc3cc(Cl)ccc3[C@H]1N(C1CCCCC1)C(=O)c1ccccc12 | · | ? | 51 | · | · | · | 40 | 39
CC(=O)NC1C(OC(=O)Cc2ccccc2)OC(COC(C)=O)C(OC(C)=O)C1OC(C)=O (stereo not given) | – | – | – | – | – | – | · | ·
CCOC(=O)[C@]12Cc3cc(OC)ccc3[C@H]1N(C1CCCCC1)C(=O)c1ccccc12 | · | ? | 40 | – | · | · | – | 32
O=c1[nH]c(=O)n(CC2CCCO2)c(O)c1/C=C1\C=Nc2ccccc21 (stereo not given) | – | – | 27! | – | – | – | – | 18
NS(=O)(=O)c1ccc(-c2ccc(C=C3C(=O)NC(=O)NC3=O)o2)cc1 | – | – | 25 | – | – | – | 91 | 95
CNC(=S)N(C)CCc1cc2c(c(OC)c1/C=C1/C(=O)NC(=O)N(C)C1=O)OCO2 | – | – | 35 | – | – | – | – | 18
CN1CCCCC1Cc1ccccc1 (stereo not given) | · | – | – | · | – | · | · | ·
CCOc1ccc(CC2(CCc3ccncc3)C(=O)NC(=O)NC2=O)cc1 | – | – | – | – | – | – | · | ·
c1ccc2c(N3CCNCC3)cccc2c1 | – | – | – | – | – | – | · | ·
COC(=O)C1=C(C(=O)OC)C2OC1c1cc3ccccc3cc12 | – | ? | 81 | – | – | – | 78 | 109
O=C(CF)NC(NC(=S)Nc1cccc([N+](=O)[O-])c1)C(Cl)(Cl)Cl (stereo not given) | – | – | – | – | – | – | · | ·
COC(=O)C1=C(c2ccc(S(C)(=O)=O)cc2)C[C@@H]2CC[C@H]1N2C(=O)NCc1cccc2ccccc12 | – | – | – | – | – | – | · | ·
O=C1NC2C(O)C(O)C(O)C(O)C2c2cc3c(c(O)c21)OCO3 (stereo not given) | – | ? | – | – | – | – | · | ·
CSc1ncc(/C=C2/C(=O)NC(=O)N(c3ccc(C)cc3)C2=O)cn1 | – | – | – | – | – | – | · | ·
Cc1ccc(-c2cc(-c3ccc(C)cc3)[n+](-c3ccccc3)c(-c3ccc(C)cc3)c2)cc1 | ? | ? | 28 | · | – | – | – | –
SMILES | Rtt109 Vps75 | Myeloid diff MLP | ABHD5-PLIN5 inh | HGIII-sPLA2 inh | H9c2 protect | DAGLB inh | ABHD5 PLIN5 conf | HNF4 split-luc
COC(=O)Cn1cc(/C=C2\C(=O)NC(=O)N(c3ccccc3)C2=O)c2ccccc21 | – | – | 24 | – | – | – | 44 | 38
COC(=O)C[C@]1(C(=O)OC)CN(C#N)N(c2ccc(Cl)cc2)C12c1ccccc1-c1ccccc12 | – | · | 78 | – | – | – | 98 | 97
CSCCC(N=Cc1c(O)n(-c2ccc(Br)cc2)c(=O)[nH]c1=O)C(=O)OC(C)(C)C (stereo not given) | – | – | – | – | – | – | · | ·
CC(Cc1ccc(O)cc1)NCC(O)c1ccc(O)c(O)c1 (stereo not given) | · | – | – | – | – | – | · | ·
CCCCn1nnnc1C(CCc1ccccc1)N1CCC2(CC1)C(=O)NCN2c1ccccc1 (stereo not given) | · | – | – | – | – | · | · | ·
O=c1[nH]c(O)c(/C=C2\C=NN=C2c2ccccc2)c(=O)[nH]1 | – | – | 30 | – | – | – | 62 | 63
COC(=O)[C@@H]1[C@@H](C(=O)OC)C2(c3ccccc3-c3ccccc32)N(c2ccc(Cl)cc2)N1C#N | – | · | 78 | – | – | – | 97 | 96
CCOC(=O)C(c1c(O)c2ccccc2oc1=O)c1c(O)c2ccccc2oc1=O | · | – | – | – | – | · | · | ·
O=C1NC(=O)C(=Cc2ccccc2[N+](=O)[O-])C(=O)N1 | – | – | – | – | – | – | · | ·
COc1ccc(C(C)=O)cc1CC(C(=O)c1ccc(F)cc1)N(C)C (stereo not given) | · | – | – | – | – | – | · | ·
C=C1C(=O)OC2CC3(C)OC3CCC(C)=CC(OC(C)=O)C12 (stereo not given) | – | · | 33 | – | – | – | 45 | 70
NCCc1ccc(OCc2ccccc2)c(OCc2ccccc2)c1 | – | – | 28 | – | – | – | – | –
Cc1ccc(-c2ccc(=O)n(CCC(=O)N3CCC4(CC3)OCCO4)n2)cc1 | – | – | – | – | – | – | · | ·
COc1c(/C=C2/C(=O)NC(=O)N(C)C2=O)c(CCN(C)C(=O)c2ccccc2)cc2c1OCO2 | – | – | – | – | – | – | · | ·
CC(=NCc1ccc2c(c1)OCO2)c1c(O)n(-c2ccc(C)cc2)c(=O)[nH]c1=O | – | – | 99 | – | – | – | – | –
CCN1C(=O)NC(=O)/C(=C\c2cn(CC(=O)N3CCCC3)c3ccccc23)C1=O | – | – | 25 | – | – | – | 24 | 26
CCOC(=O)[C@]12Cc3cc(Cl)ccc3[C@H]1N(C(C)C)C(=O)c1ccccc12 | · | ? | 33 | – | · | · | 25 | 29
Clc1cccc(N2Cc3cc(-c4ccccc4)ccc3-n3nncc3C2)c1 | · | – | 72 | – | – | · | 47 | 27
